According to the supplement of paper PMC7411054:

Key:
Assay in all cases: phenotypically active (imaging signature differs from DMSO and reproducible) at any of 0.3-9 uM (binary (1 = active, 0 = inactive)); higher = active
Settings in all cases: treatment time: 24 h
A549-ACTB-RAB5A = system: A549-ACTB-RAB5A
Outline: (§1)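 Fifteen reporter lines derived from A549, HepG2 and WPMY1 cells by gene editing, carrying BFP for segmentation plus GFP and RFP/FusionRed markers, were exposed to 0.3, 1, 3 or 9 µM for 24 h in four wells each and imaged live. Live-cell features from each well were normalised to solvent control wells. A well set counted as deviating when ≥3 of 4 wells lay beyond the 95th percentile of control Euclidean distances, and as reproducible when the median replicate Pearson correlation exceeded the 95th percentile of non-replicates. Phenotypic activity was assigned only when both criteria were met.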

A549-CANX-COX4 = system: A549-CANX-COX4
Outline: as §1

A549-GM130-SQSTM1 = system: A549-GM130-SQSTM1
Outline: as §1

A549-TP53BP1-CLTA = system: A549-TP53BP1-CLTA
Outline: as §1

A549-TUBA1B-RELA = system: A549-TUBA1B-RELA
Outline: as §1

HepG2-ACTB-RAB5A = system: HepG2-ACTB-RAB5A
Outline: as §1

HepG2-CANX-COX4 = system: HepG2-CANX-COX4
Outline: as §1

HepG2-GM130-SQSTM1 = system: HepG2-GM130-SQSTM1
Outline: as §1

HepG2-TP53BP1-CLTA = system: HepG2-TP53BP1-CLTA
Outline: as §1

HepG2-TUBA1B-RELA = system: HepG2-TUBA1B-RELA
Outline: as §1

WPMY1-ACTB-RAB5A = system: WPMY1-ACTB-RAB5A
Outline: as §1

WPMY1-CANX-COX4 = system: WPMY1-CANX-COX4
Outline: as §1

WPMY1-GM130-SQSTM1 = system: WPMY1-GM130-SQSTM1
Outline: as §1

WPMY1-TP53BP1-CLTA = system: WPMY1-TP53BP1-CLTA
Outline: as §1

WPMY1-TUBA1B-RELA = system: WPMY1-TUBA1B-RELA
Outline: as §1

Measured: phenotypically active

O=C(NCc1ccccn1)Nc1nnc(-c2ccco2)o1
inactive: A549-ACTB-RAB5A 0 | A549-CANX-COX4 0 | A549-GM130-SQSTM1 0 | A549-TP53BP1-CLTA 0 | A549-TUBA1B-RELA 0 | HepG2-ACTB-RAB5A 0 | HepG2-CANX-COX4 0 | HepG2-GM130-SQSTM1 0 | HepG2-TP53BP1-CLTA 0 | HepG2-TUBA1B-RELA 0 | WPMY1-ACTB-RAB5A 0 | WPMY1-CANX-COX4 0 | WPMY1-GM130-SQSTM1 0 | WPMY1-TP53BP1-CLTA 0 | WPMY1-TUBA1B-RELA 0

O=c1[nH]cnc2ccccc12
inactive: A549-ACTB-RAB5A 0 | A549-CANX-COX4 0 | A549-GM130-SQSTM1 0 | A549-TP53BP1-CLTA 0 | A549-TUBA1B-RELA 0 | HepG2-ACTB-RAB5A 0 | HepG2-CANX-COX4 0 | HepG2-GM130-SQSTM1 0 | HepG2-TP53BP1-CLTA 0 | HepG2-TUBA1B-RELA 0 | WPMY1-ACTB-RAB5A 0 | WPMY1-CANX-COX4 0 | WPMY1-GM130-SQSTM1 0 | WPMY1-TP53BP1-CLTA 0 | WPMY1-TUBA1B-RELA 0

COc1ccc(C[C@H](C)NC[C@@H](O)c2ccc(O)c(NC=O)c2)cc1 [formoterol]
inactive: A549-ACTB-RAB5A 0 | A549-CANX-COX4 0 | A549-GM130-SQSTM1 0 | A549-TP53BP1-CLTA 0 | A549-TUBA1B-RELA 0 | HepG2-ACTB-RAB5A 0 | HepG2-CANX-COX4 0 | HepG2-GM130-SQSTM1 0 | HepG2-TP53BP1-CLTA 0 | HepG2-TUBA1B-RELA 0 | WPMY1-ACTB-RAB5A 0 | WPMY1-CANX-COX4 0 | WPMY1-GM130-SQSTM1 0 | WPMY1-TP53BP1-CLTA 0 | WPMY1-TUBA1B-RELA 0

NCCc1ccc(O)c(O)c1 [dopamine]
inactive: A549-ACTB-RAB5A 0 | A549-CANX-COX4 0 | A549-GM130-SQSTM1 0 | A549-TP53BP1-CLTA 0 | A549-TUBA1B-RELA 0 | HepG2-ACTB-RAB5A 0 | HepG2-CANX-COX4 0 | HepG2-GM130-SQSTM1 0 | HepG2-TP53BP1-CLTA 0 | HepG2-TUBA1B-RELA 0 | WPMY1-ACTB-RAB5A 0 | WPMY1-CANX-COX4 0 | WPMY1-GM130-SQSTM1 0 | WPMY1-TP53BP1-CLTA 0 | WPMY1-TUBA1B-RELA 0

CC(C)(C)NC(=O)[C@@H]1CN(Cc2cccnc2)CCN1C[C@@H](O)C[C@@H](Cc1ccccc1)C(=O)N[C@H]1c2ccccc2C[C@H]1O [indinavir]
inactive: A549-ACTB-RAB5A 0 | A549-CANX-COX4 0 | A549-GM130-SQSTM1 0 | A549-TP53BP1-CLTA 0 | A549-TUBA1B-RELA 0 | HepG2-ACTB-RAB5A 0 | HepG2-CANX-COX4 0 | HepG2-GM130-SQSTM1 0 | HepG2-TP53BP1-CLTA 0 | HepG2-TUBA1B-RELA 0 | WPMY1-ACTB-RAB5A 0 | WPMY1-CANX-COX4 0 | WPMY1-GM130-SQSTM1 0 | WPMY1-TP53BP1-CLTA 0 | WPMY1-TUBA1B-RELA 0

C[C@H](N[C@@H](CCc1ccccc1)C(=O)O)C(=O)N1CCC[C@H]1C(=O)O [enalaprilat]
inactive: A549-ACTB-RAB5A 0 | A549-CANX-COX4 0 | A549-GM130-SQSTM1 0 | A549-TP53BP1-CLTA 0 | A549-TUBA1B-RELA 0 | HepG2-ACTB-RAB5A 0 | HepG2-CANX-COX4 0 | HepG2-GM130-SQSTM1 0 | HepG2-TP53BP1-CLTA 0 | HepG2-TUBA1B-RELA 0 | WPMY1-ACTB-RAB5A 0 | WPMY1-CANX-COX4 0 | WPMY1-GM130-SQSTM1 0 | WPMY1-TP53BP1-CLTA 0 | WPMY1-TUBA1B-RELA 0

Cc1ccnn1-c1ccc(C(=O)N2CCN(S(=O)(=O)c3ccc(Cl)c(C(F)(F)F)c3)CC2)cc1
inactive: A549-ACTB-RAB5A 0 | A549-CANX-COX4 0 | A549-GM130-SQSTM1 0 | A549-TP53BP1-CLTA 0 | A549-TUBA1B-RELA 0 | HepG2-ACTB-RAB5A 0 | HepG2-CANX-COX4 0 | HepG2-GM130-SQSTM1 0 | HepG2-TP53BP1-CLTA 0 | HepG2-TUBA1B-RELA 0 | WPMY1-ACTB-RAB5A 0 | WPMY1-CANX-COX4 0 | WPMY1-GM130-SQSTM1 0 | WPMY1-TP53BP1-CLTA 0 | WPMY1-TUBA1B-RELA 0

CC(Oc1ccc(O)cc1)(P(=O)(O)O)P(=O)(O)O
inactive: A549-ACTB-RAB5A 0 | A549-CANX-COX4 0 | A549-GM130-SQSTM1 0 | A549-TP53BP1-CLTA 0 | A549-TUBA1B-RELA 0 | HepG2-ACTB-RAB5A 0 | HepG2-CANX-COX4 0 | HepG2-GM130-SQSTM1 0 | HepG2-TP53BP1-CLTA 0 | HepG2-TUBA1B-RELA 0 | WPMY1-ACTB-RAB5A 0 | WPMY1-CANX-COX4 0 | WPMY1-GM130-SQSTM1 0 | WPMY1-TP53BP1-CLTA 0 | WPMY1-TUBA1B-RELA 0

C=C(C)[C@@H]1CC[C@]2(CO)CC[C@]3(C)[C@H](CC[C@@H]4[C@@]5(C)CC[C@H](O)C(C)(C)[C@@H]5CC[C@]43C)[C@@H]12 [Betulin]
inactive: A549-ACTB-RAB5A 0 | A549-CANX-COX4 0 | A549-GM130-SQSTM1 0 | A549-TP53BP1-CLTA 0 | A549-TUBA1B-RELA 0 | HepG2-ACTB-RAB5A 0 | HepG2-CANX-COX4 0 | HepG2-GM130-SQSTM1 0 | HepG2-TP53BP1-CLTA 0 | HepG2-TUBA1B-RELA 0 | WPMY1-ACTB-RAB5A 0 | WPMY1-CANX-COX4 0 | WPMY1-GM130-SQSTM1 0 | WPMY1-TP53BP1-CLTA 0 | WPMY1-TUBA1B-RELA 0

NS(=O)(=O)c1cc(C2(O)NC(=O)c3ccccc32)ccc1Cl (stereo not given) [chlorthalidone]
inactive: A549-ACTB-RAB5A 0 | A549-CANX-COX4 0 | A549-GM130-SQSTM1 0 | A549-TP53BP1-CLTA 0 | A549-TUBA1B-RELA 0 | HepG2-ACTB-RAB5A 0 | HepG2-CANX-COX4 0 | HepG2-GM130-SQSTM1 0 | HepG2-TP53BP1-CLTA 0 | HepG2-TUBA1B-RELA 0 | WPMY1-ACTB-RAB5A 0 | WPMY1-CANX-COX4 0 | WPMY1-GM130-SQSTM1 0 | WPMY1-TP53BP1-CLTA 0 | WPMY1-TUBA1B-RELA 0

N[C@@H](Cc1ccc(O)c(O)c1)C(=O)O [levodopa]
inactive: A549-ACTB-RAB5A 0 | A549-CANX-COX4 0 | A549-GM130-SQSTM1 0 | A549-TP53BP1-CLTA 0 | A549-TUBA1B-RELA 0 | HepG2-ACTB-RAB5A 0 | HepG2-CANX-COX4 0 | HepG2-GM130-SQSTM1 0 | HepG2-TP53BP1-CLTA 0 | HepG2-TUBA1B-RELA 0 | WPMY1-ACTB-RAB5A 0 | WPMY1-CANX-COX4 0 | WPMY1-GM130-SQSTM1 0 | WPMY1-TP53BP1-CLTA 0 | WPMY1-TUBA1B-RELA 0

O=S(=O)(NCCSSCCNS(=O)(=O)c1cc(Cl)ccc1Cl)c1cc(Cl)ccc1Cl
inactive: A549-ACTB-RAB5A 0 | A549-CANX-COX4 0 | A549-GM130-SQSTM1 0 | A549-TP53BP1-CLTA 0 | A549-TUBA1B-RELA 0 | HepG2-ACTB-RAB5A 0 | HepG2-CANX-COX4 0 | HepG2-GM130-SQSTM1 0 | HepG2-TP53BP1-CLTA 0 | HepG2-TUBA1B-RELA 0 | WPMY1-ACTB-RAB5A 0 | WPMY1-CANX-COX4 0 | WPMY1-GM130-SQSTM1 0 | WPMY1-TP53BP1-CLTA 0 | WPMY1-TUBA1B-RELA 0
